Here are results for 8 molecules from PubChem BioAssay (NCI).

Molecules are shown by their SMILES. Compounds without any hit were thinned out: in the full panel of roughly 83,000, 20% have a hit.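 Percent growth is the endpoint: 0 to 100 indicates growth inhibition (40 means 60% inhibition), 0 means no net growth, and negative values indicate cell death.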 A number with no mark means an inactive call. Active and inactive are the calls of the source. Rule for the calls: active = growth percent below 10; inactive = the rest.

What all share (assay): NCI-60 one-dose screen, 48 h (100 = growth as untreated, 0 = no growth, -100 = all killed)
One test deals with K-562 leukemia. Conditions: 10 µM unless noted.
Another test relates to MALME-3M melanoma. Conditions: 10 µM unless noted.
For another test, the system named is MDA-MB-231 breast. Conditions: 10 µM unless noted.
The next test has as its system RXF 393 renal. Particulars: 10 µM unless noted.
A further test deals with SF-268 CNS. Conditions: 10 µM unless noted.
The subject of another test is SF-295 CNS. Particulars: 10 µM unless noted.
A further test concerns SF-539 CNS. Particulars: 10 µM unless noted.
The next test relates to UACC-257 melanoma. Conditions: 10 µM unless noted.
A further test relates to M14 melanoma. Particulars: 10 µM unless noted.
For the next test, the system named is HCT-15 colon. Conditions: 10 µM unless noted.
A further test relates to HT29 colon. Conditions: 10 µM unless noted.
In a further test the test system is SNB-75 CNS. Conditions: 10 µM unless noted.
Another test deals with SNB-19 CNS. Conditions: 10 µM unless noted.
Another test concerns U251 CNS. Particulars: 10 µM unless noted.
A further test deals with PC-3 prostate. Particulars: 10 µM unless noted.
The subject of the next test is SK-MEL-5 melanoma. Particulars: 10 µM unless noted.
In the next test the test system is UACC-62 melanoma. Conditions: 10 µM unless noted.
The test system of the next test is LOX IMVI melanoma. Conditions: 10 µM unless noted.
For the next test, the system named is SK-MEL-28 melanoma. Particulars: 10 µM.
A further test concerns SK-MEL-2 melanoma. Conditions: 10 µM unless noted.

As for `COc1ccc(Nc2nc(N/N=C/c3ccc(O)cc3)nc(Nc3ccc([N+](=O)[O-])cc3)n2)cc1`, the growth with K-562 leukemia is 103%; with MALME-3M melanoma, 114%; in the test on MDA-MB-231 breast, 109%; in the test on RXF 393 renal, 121%; in the test with SF-268 CNS, 128%; in the test on SF-295 CNS, 89.2%. For the same molecule, the growth is 110% in the test on SF-539 CNS; 99.9% in the test on UACC-257 melanoma; 108% with M14 melanoma; 107% in the test with HCT-15 colon; 105% in the test with HT29 colon; 104% in the test on SNB-75 CNS. For the same molecule, the growth was 101% in the test with SNB-19 CNS; 104% with U251 CNS; 108% in the test on PC-3 prostate; 104% in the test with SK-MEL-5 melanoma; 110% in the test with UACC-62 melanoma; 107% in the test on LOX IMVI melanoma. The growth in the test with SK-MEL-28 melanoma was 104%; in the test on SK-MEL-2 melanoma, 103%.

Consider `COc1ccc(C2C3=C(COC3=O)N(CCO)c3cc4c(cc32)CCC4)cc1` (stereo not drawn), for which the growth is 24% with K-562 leukemia; 64.7% in the test with MALME-3M melanoma; 70.9% in the test with MDA-MB-231 breast; 30.5% with RXF 393 renal; 74.5% in the test on SF-268 CNS; 16.3% with SF-295 CNS. For the same molecule, the growth in the test on SF-539 CNS is 57.2%; in the test on UACC-257 melanoma, 57.1%; in the test on M14 melanoma, 38%; in the test with HCT-15 colon, 37.3%; in the test with HT29 colon, 15.4%; with SNB-75 CNS, 42.4%. Also, the growth was 62.2% with SNB-19 CNS; 42% in the test on U251 CNS; 54.6% in the test with PC-3 prostate; 35.7% in the test on SK-MEL-5 melanoma; 48.3% in the test on UACC-62 melanoma; 51% in the test with LOX IMVI melanoma. The growth in the test on SK-MEL-2 melanoma is 77.9%.

Turning to `CC(C)C[C@H](C(=O)N[C@@H](C)C(N)=O)N1CC=CCN(O)S1(=O)=O`, the growth in the test on K-562 leukemia is 117% [5 µM]; in the test with MALME-3M melanoma, 148% [5 µM]; in the test with MDA-MB-231 breast it was 98.3% [5 µM]; with RXF 393 renal, 119% [5 µM]; in the test with SF-268 CNS it was 108% [5 µM]; in the test on SF-295 CNS, 128% [5 µM]. In addition, the growth with SF-539 CNS is 104% [5 µM]; with UACC-257 melanoma, 85.6% [5 µM]; in the test on M14 melanoma, 108% [5 µM]; in the test on HCT-15 colon, 102% [5 µM]; with HT29 colon, 93.1% [5 µM]; in the test with SNB-75 CNS it was 87.4% [5 µM]. In addition, the growth with SNB-19 CNS was 86.2% [5 µM]; with U251 CNS it was 107% [5 µM]; with PC-3 prostate, 100% [5 µM]; with SK-MEL-5 melanoma, 106% [5 µM]; in the test on UACC-62 melanoma, 108% [5 µM]; in the test on LOX IMVI melanoma, 95.6% [5 µM]. Besides, the growth in the test on SK-MEL-2 melanoma is 103% [5 µM].

In the case of `NC(CCl)=NCCC[C@H](N)C(=O)O`, the growth in the test on K-562 leukemia is 111%; in the test on MALME-3M melanoma, 146%; in the test on MDA-MB-231 breast, 95.8%; with RXF 393 renal it was 100%; with SF-268 CNS, 108%; in the test with SF-295 CNS, 81.1%. The growth in the test on SF-539 CNS was 103%; with UACC-257 melanoma, 87.6%; in the test on M14 melanoma, 88.9%; in the test with HCT-15 colon, 93.7%; in the test with HT29 colon, 105%; in the test with SNB-75 CNS it was 89.6%. Moreover, the growth in the test with SNB-19 CNS is 97.3%; in the test with U251 CNS it was 97.4%; in the test with PC-3 prostate it was 76%; in the test with SK-MEL-5 melanoma, 93.1%; with UACC-62 melanoma it was 91.5%; with LOX IMVI melanoma, 96.3%. The growth with SK-MEL-28 melanoma is 107%; with SK-MEL-2 melanoma, 93.3%.

As for `O=c1oc2ccc(-c3ccc(F)cc3F)cc2c(=O)n1-c1ccc(Cl)c(C(F)(F)F)c1`, the growth was 10.9% with K-562 leukemia; 3.35% (active) in the test with MALME-3M melanoma; 56% in the test on MDA-MB-231 breast; -3.32% (active) in the test with RXF 393 renal; 14.5% in the test on SF-268 CNS; 17.4% in the test with SF-295 CNS. Also, the growth in the test with SF-539 CNS is 29.4%; in the test on UACC-257 melanoma it was -9.78% (active); in the test on M14 melanoma, 21.5%; with HCT-15 colon, 15.8%; in the test on HT29 colon it was 53.1%; in the test with SNB-75 CNS it was 6.37% (active). For the same molecule, the growth is 33.9% in the test with SNB-19 CNS; 6.46% (active) in the test on U251 CNS; 5.88% (active) in the test on PC-3 prostate; -69.6% (active) in the test on SK-MEL-5 melanoma; 0.294% (active) with UACC-62 melanoma; 32.1% in the test with LOX IMVI melanoma. For the same molecule, the growth in the test on SK-MEL-28 melanoma is 20.3%; in the test with SK-MEL-2 melanoma, -18.1% (active).

As to `COc1ccc2c(c1)C=C1CSCC3=Cc4cc(OC)ccc4OC13O2`, the growth in the test with K-562 leukemia was 11%; with MALME-3M melanoma it was 45.2%; in the test on MDA-MB-231 breast, 16.4%; with RXF 393 renal, 5% (active); with SF-268 CNS, 41.1%; in the test on SF-295 CNS, 2.44% (active). The growth was -25.4% (active) with SF-539 CNS; 74.7% in the test with UACC-257 melanoma; 17.2% in the test with M14 melanoma; 18.2% in the test on HCT-15 colon; 6.74% (active) with HT29 colon; 23.9% in the test with SNB-75 CNS. Besides, the growth with SNB-19 CNS is 28.9%; with U251 CNS, 18.7%; in the test on PC-3 prostate it was 19.3%; with SK-MEL-5 melanoma, 14%; in the test on UACC-62 melanoma, 14.2%; in the test with LOX IMVI melanoma it was 24.1%. For the same molecule, the growth in the test with SK-MEL-28 melanoma is 60%; in the test with SK-MEL-2 melanoma, 52.6%.

Take `COc1cc(/C=C/C(=O)c2ccc(Cl)cc2)cc(CN2CCCCC2)c1O`: the growth is 70.4% in the test on K-562 leukemia; 82.2% in the test on MALME-3M melanoma; 83.2% in the test on MDA-MB-231 breast; 97.6% in the test on RXF 393 renal; 91.1% in the test with SF-268 CNS; 97.9% in the test on SF-295 CNS. Moreover, the growth in the test with SF-539 CNS is 92.1%; with UACC-257 melanoma, 92.3%; in the test on M14 melanoma, 91.4%; in the test with HCT-15 colon, 69.8%; in the test on HT29 colon, 19.4%; in the test on SNB-75 CNS, 70.9%. The growth in the test on SNB-19 CNS was 85.4%; in the test with U251 CNS, 74.6%; in the test on PC-3 prostate it was 90.6%; in the test with SK-MEL-5 melanoma, 90.7%; in the test with UACC-62 melanoma it was 87.4%; in the test with LOX IMVI melanoma, 87.4%. The growth with SK-MEL-28 melanoma is 97.9%; in the test on SK-MEL-2 melanoma, 108%.

For the molecule `Cc1nc(Nc2cn[nH]c2C(=O)Nc2ccc(CN3CCN(C)CC3)cc2)c2ccsc2n1`, the growth with K-562 leukemia was 72.2%; in the test on MALME-3M melanoma, 132%; in the test on MDA-MB-231 breast, 82.4%; in the test with RXF 393 renal it was 61.7%; in the test with SF-268 CNS it was 88.2%; in the test on SF-295 CNS, 118%. Moreover, the growth was 78.4% in the test with SF-539 CNS; 98.3% with UACC-257 melanoma; 98.9% with M14 melanoma; 81% in the test on HCT-15 colon; 66.1% with HT29 colon; 37.7% in the test on SNB-75 CNS. The growth was 107% in the test on SNB-19 CNS; 92.8% with U251 CNS; 69.8% in the test on PC-3 prostate; 90.3% in the test with SK-MEL-5 melanoma; 93.9% in the test on UACC-62 melanoma; 72.8% in the test with LOX IMVI melanoma. The growth was 107% in the test with SK-MEL-28 melanoma and 111% in the test on SK-MEL-2 melanoma.
